# Sampled rows, rich in hits. Any-hit rate of the full collection: about 21%.
# Shiga toxin inh: inhibitors of Shiga toxin in Vero cells; inhibition, % at 38.7 µM; hit rate 9.2% among 290,000; Vero cells, Shiga toxin protein synthesis inhibition reporter; in the data active = inhibition mostly above about 28%, no sharp cut-off; inactive = mostly below about 43%; note: 0% is about no effect
# SARS PLP yeast: blocks SARS-CoV papain-like protease in a yeast assay; S. cerevisiae expressing SARS-CoV PLpro, growth rescue; Potency, µM (titrated, usually from 32.9 µM), for inactives: at the top dose activity, positive = growth rescue, actives largely listed as activators; hit rate 0.19% among 330,000; AID 485353; note: potency is the fitted concentration of half-maximal effect; 0% is about no effect; nearly all actives have a fitted effect of over 55% in size
# Cycloheximide cs: affects cycloheximide protein synthesis inhibition readout, counter-screen; max response, %; hit rate 12% among 300,000; cell reporter, cycloheximide protein synthesis inhibition counterscreen; AID 2314; in the data active = max response mostly above about 13%, no sharp cut-off; inactive = mostly below about 14%; note: read at 38.3 µM for the half of the compounds with a filed dose; 0% is about no effect
# NS1 inh: inhibitors of influenza NS1 protein function | hit rate 0.4% among 270,000 | Potency, µM (highest dose often 46.1 µM), without a hit: at the highest dose activity, positive = more growth; note: potency is the fitted concentration of half-maximal effect; actives are rising curves; nearly all actives have a fitted effect of over 50% in size
#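 OD600 was taken as the measure of yeast growth restored by compound in an NS1-expressing S. cerevisiae strain. Cells had been washed out of glucose medium and diluted 1:100 into galactose -URA medium, pH 6.0.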
# Pf growth 96h: inhibits malaria parasite growth, 96 h; hit rate 6.9% among 320,000; AID 504834; Potency, µM (doses to about 28.7 µM), for inactives: at the highest dose activity change, negative = inhibition, actives largely listed as inhibitors; P. falciparum luciferase reporter growth, 96 h; active = well fitted inhibition curve with a large enough effect; inconclusive = small, poorly fitted or top-dose-only effect, or another doubt; inactive = no such curve, though single readings can be large or run the other way; note: potency is the fitted concentration of half-maximal effect; % is set by controls: 0 for no effect and ±100 for the full control effect
#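 Compounds incubated with erythrocytes infected by luciferase-expressing P. falciparum (2% hematocrit, 0.05% parasitemia final) for 96 hours, 37 C in 5% CO2. Growth inhibition scored as decreased luciferase luminescence.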
# Pf growth 48h: P. falciparum growth inhibition at 48 hours (one generation); P. falciparum luciferase growth in erythrocytes, 48 h; Potency, µM (series often up to 28.7 µM), for inactives: at the top dose activity change, negative = inhibition, usual class: inhibitors; hit rate 5.9% among 310,000; active = well fitted inhibition curve with a large enough effect; inconclusive = small, poorly fitted or top-dose-only effect, or another doubt; inactive = no such curve, though single readings can be large or run the other way; note: potency is the fitted concentration of half-maximal effect; % is set by controls: 0 for no effect and ±100 for the full control effect
#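 Firefly luciferase activity from engineered P. falciparum reports growth; inhibitors lower the luminescent signal. Cultures contained 2% hematocrit erythrocytes at 0.1% final parasitemia.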
# An asterisk follows results filed as active; u = inconclusive; x = no result shown; [ ] = dose if it differs, or a comment. Unless noted, calls come from the whole dose curve.
SMILES,Shiga toxin inh,SARS PLP yeast,Cycloheximide cs,NS1 inh,Pf growth 96h,Pf growth 48h
O=C(N/N=C\c1ccc(OC(=O)c2ccco2)cc1)c1ccc(Cl)cc1,-8.1,-1.1%,-1.7,3.6%,27.8%,52.3%
CCOC(=O)C1=CN(Cc2ccco2)S(=O)(=O)N(CC)C1c1ccc(C(F)(F)F)cc1 (stereo not drawn),x,-29.3%,x,x,x,x
CC(=O)CC(=O)Nc1ncccn1,1.9,4.1%,-5.7,x,4.4%,8.5%
Cc1ccc(Cl)cc1N(Cc1ccc(C(=O)NCc2cccnc2)cc1)S(=O)(=O)c1ccccc1,-0.8,4.7%,-3.2,-3.7%,13.1µM*,u
Cc1c(NC(=S)NC(=O)c2cccc(Cl)c2)c(=O)n(-c2ccccc2)n1C,-4.4,3.1%,-1.4,18.8%,u,28.6%
Cc1ccc2c(CC(=O)Nc3ccc(N4CCN(C)CC4)cc3C)coc2c1,47.0,-1.3%,18.2*,7.5%,u,u
CCCc1n[nH]c2c1C(=O)C(C(=O)OC)C(C)(C)C2 (stereo not drawn),17.3,8.4%,-0.5,-11.0%,u,0.0%
O=C(O)c1ccc2c(c1)C(=O)N([C@@H](C(=O)O)C(c1ccccc1)c1ccccc1)C2=O,-1.7,-1.7%,-5.6,x,9.3%,4.1%
CC1CCCC(NC(=O)CCn2c(=O)oc3ccccc32)C1C (stereo not drawn),5.3,-12.5%,-1.8,-12.9%,-26.7%,33.0%
COc1cc(/C=C(\C#N)C(=O)N2CCOCC2)ccc1OCc1ccccc1,40.1,0.4%,3.1,-5.2%,-15.3%,-3.4%
Cc1ccc(S(=O)(=O)N2CCN(C(=O)c3ccc(COc4ccccc4)o3)CC2)cc1,x,-0.4%,x,x,9.28µM*,11.7µM*
CCC1=C(OC(=O)N(CC)CC)N2C(=O)OC(=NCCc3c[nH]c4ccccc34)[C@]2(Cc2ccccc2)[C@H]2C1=CC[C@H]1C(=O)N(c3ccccc3)C(=O)[C@H]12,-9.5,1.4%,-4.8,8.6%,u,13.1µM*
CN(c1ccccc1)S(=O)(=O)c1cccc(C(=O)NCCc2ccc(O)c(O)c2)c1,-14.4,2.6%,0.2,7.0%,u,13.1µM*
CC(C)(C)NC[C@@H](O)COc1cccc2c1CCCC2=O,x,x,x,x,22.5%,-1.7%
Cc1ccc(S(=O)(=O)N2CCC(C(=O)Nc3nnc(-c4ccc(F)cc4)s3)CC2)cc1,-3.4,u,4.9,-2.6%,-16.2%,0.0%
O=C1C(=O)N(CCCc2ccccc2)c2ccccc21,2.6,-11.9%,6.6,0.7%,10.4µM*,u
O=c1c(Cc2c(F)cccc2Cl)c(O)ccn1CCc1c[nH]c2ccccc12,-11.6,-0.1%,-0.9,14.0%,5.22µM*,u
O=C(Nc1ccccc1C(=O)N1CCCCC1)c1cccs1,-9.4,1.3%,-1.3,0.2%,6.57µM*,17.0%
CSc1nc2n(n1)C(C)C1=C(CCCC1=O)N2 (stereo not drawn),-0.7,-0.9%,-4.4,x,2.94µM*,3.3%
CN(C)c1ccc(NC(=O)c2sc(SCC(=O)Nc3ccc(Br)cc3)nc2N)cc1,23.8,-0.1%,-2.7,21.9%,128.0%,37.1%
N#C/C(=C\c1ccc(-c2cccc([N+](=O)[O-])c2)o1)C(=O)Nc1nc(-c2cccs2)cs1,-5.9,-0.7%,-0.1,2.7%,109.4%,u
CCCCN(C(=O)c1cc2c(s1)CCC2)c1c(N)n(CCC)c(=O)[nH]c1=O,x,-3.2%,x,x,25.4%,3.7%
N/C(=N\OC(=O)c1ccccc1)c1ccn[nH]1,48.7*,-4.3%,24.6*,-10.8%,178.9%,176.1%
O=C1CC(/C=C/c2ccccn2)=Nc2ccccc2N1,56.9*,-0.9%,21.5*,x,0.0%,u
CC(=O)C1=C(O)C(=O)N(c2ccc(Br)cc2)C1c1cccc([N+](=O)[O-])c1 (stereo not drawn),-7.2,0.9%,-1.3,19.3%,-16.7%,17.8%
CC(C)CC(NC(=O)OC(C)(C)C)c1cn([C@@H](Cc2ccc(O)cc2)C(=O)N2CCN(C(=O)OC(C)(C)C)CC2)nn1 (stereo partly drawn),-9.5,0.8%,-2.3,0.1%,4.65µM*,u
Oc1ccc(Br)cc1-c1cc(-c2ccccc2F)[nH]n1,77.1*,0.3%,64.4*,4.9%,4.7%[5.75 µM],9.28µM*

# Compound activity from PubChem BioAssay.
